Assay results taken from PubChem BioAssay AID624330 (Southern Research Specialized Biocontainment Screening …, 2012).
Screen size: about 340,000 compounds; about 2,100 (0.62%) were called active.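 How the source made its calls: active means first-screen hits whose inhibition reached a set limit at any dose in the follow-up dose series; inconclusive means inhibition above the set first-screen limit but never retested; inactive means the rest.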 Not all results are given here. Results with a measured potency or affinity are listed apart.

molecular target: Rac GTPase-activating protein 1 (Homo sapiens) (UniProt Q9H0H5); test: MgcRacGAP GTPase-activating activity inhibitors, confirmation, biochemical, ADP Hunter fluorescence, primary and confirmatory (AID 624330); settings: MgcRacGAP-stimulated Rac1 GTP hydrolysis, at 30 µM, active compounds read high, GST-tagged Rac1 F28L mutant substrate;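 further: fluorescence reports GDP produced by GAP-driven GTP hydrolysis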
Sequence (Q9H0H5 whole entry, looked up): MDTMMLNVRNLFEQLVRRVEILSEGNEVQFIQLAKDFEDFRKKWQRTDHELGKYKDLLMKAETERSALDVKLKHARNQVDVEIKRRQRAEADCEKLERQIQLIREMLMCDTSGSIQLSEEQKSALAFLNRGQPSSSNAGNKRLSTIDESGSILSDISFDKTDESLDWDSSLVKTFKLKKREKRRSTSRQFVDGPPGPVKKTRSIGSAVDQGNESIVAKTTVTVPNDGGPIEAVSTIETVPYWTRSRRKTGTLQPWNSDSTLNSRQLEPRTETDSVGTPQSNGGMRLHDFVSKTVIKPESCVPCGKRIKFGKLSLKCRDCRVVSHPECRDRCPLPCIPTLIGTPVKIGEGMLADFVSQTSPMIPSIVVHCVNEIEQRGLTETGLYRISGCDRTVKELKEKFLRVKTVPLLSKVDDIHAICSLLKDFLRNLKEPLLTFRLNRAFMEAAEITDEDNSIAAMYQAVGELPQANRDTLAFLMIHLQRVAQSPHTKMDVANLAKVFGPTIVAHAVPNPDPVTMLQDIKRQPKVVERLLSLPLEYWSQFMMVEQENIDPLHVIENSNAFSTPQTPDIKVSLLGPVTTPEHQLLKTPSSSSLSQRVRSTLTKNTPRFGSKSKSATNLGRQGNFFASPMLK

inhibition, inactive:
N#CCC(=O)Nn1c(=S)[nH]c2ccccc2c1=O 3.15%
CCSCCOC(=O)C1=C(C)NC(=O)NC1c1ccccc1 (stereo unspecified) 2.5%
CCCCNC(=O)CNC(=S)N(Cc1cc(OC)c(OC)c(OC)c1)C1CCCC1 5.07%
COc1ccccc1N1CCN(CCCCOc2ccc(F)cc2)CC1 4.56%
COc1ccccc1N1CCN(CCCC(=O)c2ccc(F)cc2)CC1 8.13%
COc1ccc(C(=O)CN2CCN(c3ccc(F)cc3)CC2)cc1 11.7%
COc1ccccc1N1CCN(CCCCCCOc2ccc(F)cc2)CC1 7.05%
CCN(CC)S(=O)(=O)c1ccc(NC(=O)C(OC)c2ccccc2)cc1 (stereo unspecified) 11.8%
C/C(=N\Nc1ccccn1)c1ccc(C#N)cc1 6.31%
Cc1nn(CC(=O)N2CCc3ccccc3C2)c(C)c1[N+](=O)[O-] 4.25%
Nc1ccc(-c2nc3cc(N)ccc3o2)cc1 17.5%
Nc1ccc(-c2nc3ccccc3o2)cc1 4.77%
COc1ccc(CC(=O)OCC(=O)NCc2ccc(Cl)cc2)cc1 -11.6%
COc1cccc(NC(=O)COC(=O)c2ccccc2C(=O)N2CCN(c3ccccc3)CC2)c1 -5.54%
Cc1ccccc1N(CC(=O)N1CCCC1)S(=O)(=O)c1ccc(Cl)cc1 5.47%
CCOc1ccc2nc(-c3ccccc3)nc(SCC(=O)Nc3ncc(C)s3)c2c1 -5.25%
O=C(COc1ccc2c3c(c(=O)oc2c1)CCC3)N1CCCC1 11.2%
CSc1ncccc1C(=O)NCC1CCCCC1 6.8%
CC(C)C(=O)Nc1ccc2c(c1)Cc1cc(NC(=O)C(C)C)ccc1-2 12.2%
COc1cc2c(cc1NC(=O)C(F)(F)F)-c1ccc(NC(=O)C(F)(F)F)cc1C2 4.33%
COc1ccc(/C=N/NC(=O)CCc2ccccc2)cc1O 26.6%
COc1ccc(/C=N\NC(=O)CNC(=O)C(c2ccccc2)c2ccccc2)cc1[N+](=O)[O-] -25.7%
Cc1ccc(/C=N\NC(=O)CC(=O)NCCc2ccccc2)cc1 -1.99%
COc1ccc(NC(=O)CCNC(=O)c2ccccc2Cl)cc1OC 9.17%
COc1cc(C(=O)N/N=C/c2ccc(OC(=O)c3ccccc3Cl)c(OC)c2)ccc1O 17.8%
COc1cccc(/C=N/NC(=O)CCc2ccccc2)c1 8.09%
CCOc1ccc(/C=N\NC(=O)CC(=O)NCCc2ccccc2)cc1 13%
O=C(CNC(=O)C(c1ccccc1)c1ccccc1)N/N=C\c1cccc(O)c1 6.95%
COCCN(C(=O)COC(=O)c1ccc(Br)o1)c1c(N)n(Cc2ccccc2)c(=O)[nH]c1=O 7.5%
O=c1[nH]c(CSc2ncccn2)nc2c1cnn2-c1ccccc1 9.39%
Fc1ccc(-n2cc(CNCCc3cccnc3)c(-c3ccccc3Cl)n2)cc1 5.92%
C=CC[C@@H](CC(=O)N(CCO)Cc1ccccc1)C(=O)N[C@H](COC(=O)[C@@H](CC=C)Cc1ccc(F)cc1)C(C)(C)C 4.96%
CC1(C)CC(=O)C(CC2C(=O)CC(C)(C)CC2=O)C(=O)C1 12.9%
COC(=O)c1cccnc1SCc1ccccc1 3.27%
CCOc1ncccc1C(=O)Nc1cccc(S(=O)(=O)N2CCOCC2)c1 3.19%
COC(=O)CCNC(=O)Cn1cnc2sc3c(c2c1=O)CCCC3 3.18%
CC1(C)CC(=O)N(Cc2ccccc2)C(=O)C1 2.51%
O=C(NCCc1ccc(F)cc1)C(=O)NCC1CCCN1S(=O)(=O)c1cccs1 (stereo unspecified) -7.17%
COc1ccc(/C=N/NC(=O)CC(=O)NCCc2ccccc2)cc1OC 1.81%
COc1ccc(/C=N/NC(=O)/C(=C/c2ccccc2)CCO)cc1 8.48%
COC(=O)c1ccc(/C=N\NC(=O)CC(=O)NCCc2ccccc2)cc1 0.63%
COc1cc(/C=N/NC(=O)C(=O)NCc2ccco2)ccc1O 17.7%
CC(C(=O)Nc1ccc(S(=O)(=O)N2CCOCC2)cc1)N1CCN(c2ccccn2)CC1 (stereo unspecified) -2.88%
CCc1cc(C(=O)OC)c(NC(=O)CC2NCCNC2=O)s1 (stereo unspecified) 0.55%
CC(C)OCC(O)CN1CCNCC1 (stereo unspecified) 5.48%
OC(COc1ccccc1Br)CN1CCNCC1 (stereo unspecified) 1.5%
CC(C)CN(CC(C)C)C(=O)C12CCC(C)(C(=O)C1)C2(C)C (stereo unspecified) -15.8%
Cc1ccc(NC2CCCN(C(=O)c3cccs3)C2)cc1C (stereo unspecified) 22.5%
CCOc1ccc(OCc2ccc(C(=O)N3CCCC(C)C3)cc2)cc1 (stereo unspecified) 0.96%
COc1ccccc1NC(=O)CN1CCN(c2ccccc2)CC1 3.59%
Cc1ccc(NC(=O)CN2CCCCCC2)cc1Br 24.2%
CN1CCN(CC(=O)Nc2ccccc2Oc2ccccc2)CC1 4.33%
Cc1nccn1CC(=O)N/N=C/c1cc(Br)cs1 3.63%
Cc1ccc(NC(=O)CN2CCCC2)cc1Br 30.6%
O=C(Cc1ccccc1)N/N=C/c1cc(Br)cs1 10.7%
CCCCCNCC(=O)Nc1cc(C(F)(F)F)ccc1OCCOC 29.2%
COCCOc1ccc(C(F)(F)F)cc1NC(=O)c1ccc(C(F)(F)F)cc1 -6.51%
O=C(CNC(=O)c1ccccc1)NCC(O)c1ccc([N+](=O)[O-])cc1 (stereo unspecified) -4.75%
CCOCCCNC(=O)Cn1cnc2sc(C)c(S(=O)(=O)N3CCN(c4ncccn4)CC3)c2c1=O 2.97%
CC(C)C[C@H]1CN([C@@H](Cc2ccc(O)cc2)CN2CCC[C@@H]2CN2C(=O)C(=O)NC[C@@H]2Cc2ccccc2)C(=O)C(=O)N1CC1CCCCCC1 10.4%
O=C(CNC(=O)c1ccco1)NCc1ccc2c(c1)OCO2 3.26%
C=CCn1c(-c2ccc(Cl)cc2)cnc1SC(C)C(N)=O (stereo unspecified) 13.8%
CCOc1cc(N2CCOCC2)c(OCC)cc1NC(=O)c1ccc2ncsc2c1 9.53%
Cn1c(=O)c2[nH]c(Cc3cccc(O)c3)nc2n(C)c1=O -6.27%
O=C(Nc1ccc2c(c1)OCO2)O[C@@H]1C[C@H]2CCC(=O)N3CC[C@@H](C1)[C@@H]23 5.22%
COc1ccc(CN2CCNC(=O)C2CC(=O)NCCc2nc(C)c3c(n2)CCC3)cc1C (stereo unspecified) 3.36%
CCCCOc1ccc(NC(=O)CN2CCN(C(=O)OCC)CC2)cc1 23.5%
Cc1ccc(N)cc1NC(=O)CN1CCOCC1 9.26%
CCCCOc1ccc(NC(=O)CN2CCN(Cc3ccccc3)CC2)cc1 2.92%
CCOC(=O)N1CCN(CC(=O)Nc2ccc(C)c(Br)c2)CC1 19.6%
Cc1ccc(NC(=O)CCN2CCN(CCO)CC2)cc1Br 7.64%
COc1ccc(N)cc1NC(=O)CN1CCCC1 30%
CCOc1ccccc1NC(=O)CSC1=NN2CCCC(=O)N=C2S1 4.37%
O=C(Cc1nnc(NC(=O)Nc2ccccc2)s1)NCc1ccccc1 11.4%
O=C(Cc1ccccc1)NCCSCc1ccccc1 10.9%
CC(=O)NS(=O)(=O)c1ccc(NC(=O)c2cccc3ccccc23)cc1 5.73%
COC(=O)c1ccccc1NC(=O)c1cc(-c2ccc(C)cc2)on1 -6.22%
N#CCCN1CCN(C(=S)c2ccc(-c3cccc(Cl)c3)o2)CC1 6.88%
Cc1ccc(N=c2ssnc2Cl)cc1 9.47%
Clc1nssc1=Nc1nncs1 20.4%
CCCCCCCNC(=O)C1(CC2CC(c3ccccc3)=NO2)CCN(C(=O)c2ccccc2)CC1 (stereo unspecified) 7.41%
O=C(Cc1cccc(C(F)(F)F)c1)N1CCCC1 1.4%
COc1ccc(Br)cc1/C=N/NC(=O)CN1CCN(Cc2ccccc2)CC1 2.09%
COc1ccc(C(=O)N/C(=C\c2cn(S(=O)(=O)N(C)C)c3ccccc23)C(=O)N2CCCC2)cc1 12%
CCOc1cc(/C=N/n2nnnc2N)ccc1OCc1c(C)no[n+]1[O-] 7.97%
O=C(/C=C/c1ccc(Br)cc1)NC(=O)c1ccccc1O 0.42%
O=C(/C=C/c1ccccc1)NC(=O)c1ccccc1O 11.1%
CCN(CC)C(=O)c1[nH]cnc1C(=O)N[C@@H](CC(C)C)C(=O)OC(C)(C)C 8.38%
COc1ccc(C(=O)CC2OC(=O)c3c2ccc(OC)c3OC)cc1 (stereo unspecified) -2.86%
COc1ccc2c(c1OC)C(=O)OC2CC(=O)c1ccc(O)cc1 (stereo unspecified) 12.6%
COc1cc(S(=O)(=O)N2CCCCC2)ccc1NC(=O)c1ccncc1 4.39%
O=C(NCc1ccccc1)c1n[nH]nc1-c1ccccc1O -8.5%
Nc1nc(N)c(N=Nc2ccc(C(=O)O)cc2)c(N)n1 -11.2%
Nc1nc(N)c(N=Nc2ccccc2)c(=O)[nH]1 2.34%
C[C@H](CO)N1C[C@H](C)[C@@H](CN(C)S(C)(=O)=O)Oc2ccc(NC(=O)CCN3CCOCC3)cc2C1=O 3.2%
CCOc1ccc(/C=N/Nc2nc(N3CCCC3)nc(N3CCCC3)n2)cc1OC 3.96%
COc1ccc(/C=N/Nc2nc(N3CCCCC3)nc(N3CCCCC3)n2)cc1[N+](=O)[O-] -0.88%
COc1ccc(/C=N/Nc2nc(N3CCCC3)nc(N3CCCC3)n2)cc1 3.1%
C(=N\Nc1nc(N2CCCC2)nc(N2CCCC2)n1)/c1ccncc1 -2.52%
CCOc1cc(/C=N/Nc2nc(N3CCCC3)nc(N3CCCC3)n2)ccc1O 26.7%
O=[N+]([O-])c1cc(/C=N/Nc2nc(N3CCCCC3)nc(N3CCCCC3)n2)ccc1O 9.9%
